Whole data set: some 18,000 sequences, median “log2 normalized intensity” near 0.36, cut for the highest 2% near 7.3. The entries come from a sample that favours the highest values as a whole.
target: T1, HNF4alpha8 (COS-7 nuclear extract) (Homo sapiens, UniProt P41235-5 1-452); assay: protein-binding microarray; COS-7 nuclear extract on double-stranded Agilent 4x180k PBM; binding buffer, salt, pH and temperature not given in the material; high values mean tight binding; conditions: chain copies: 2; label: 3' end of strand 1 on the slide; dsDNA, one strand shown
T1 sequence: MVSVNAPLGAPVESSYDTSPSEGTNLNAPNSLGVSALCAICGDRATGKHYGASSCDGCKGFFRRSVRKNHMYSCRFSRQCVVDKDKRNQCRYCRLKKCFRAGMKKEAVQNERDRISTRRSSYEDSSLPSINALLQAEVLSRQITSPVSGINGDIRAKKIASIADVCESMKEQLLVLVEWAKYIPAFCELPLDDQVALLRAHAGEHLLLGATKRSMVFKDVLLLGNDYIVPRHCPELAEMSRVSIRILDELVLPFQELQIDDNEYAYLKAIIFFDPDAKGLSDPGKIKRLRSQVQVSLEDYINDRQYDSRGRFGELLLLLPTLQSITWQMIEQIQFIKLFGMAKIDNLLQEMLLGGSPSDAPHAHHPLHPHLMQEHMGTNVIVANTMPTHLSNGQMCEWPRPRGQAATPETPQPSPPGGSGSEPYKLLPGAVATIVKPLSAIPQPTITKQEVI
In short: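 A human HNF4α isoform was expressed in COS-7 cells by transient CaPO4 transfection, and nuclear extracts were prepared. These were applied to a custom Agilent SurePrint G3 4x180k array carrying ~44,000 test sequences in quadruplicate as double-stranded ~60-nt oligonucleotides, and an Agilent G2565CA scanner imaged bound HNF4α at 2-µm resolution. The background-corrected, normalized gProcessedSignal from Agilent software was used as the binding signal.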

Sequence	binding signal
TCAGTTGCAGAAAAACAGGTTCTGCAACACGCCTAGGGAGATTAGAGTATCGGTCGA	0.876 log2 normalized intensity
CTTGTGTAATAACGAGACCTTAGCCCTGAAGCCTAGGGAGATTAGAGTATCGGTCGA	-0.451 log2 normalized intensity
CCTCTTGCGTGTTATCTATGGAACATGGACGCCTAGGGAGATTAGAGTATCGGTCGA	2.5 log2 normalized intensity
GGACTTGGTAAAGTCAATAATCTAGAAACCGCCTAGGGAGATTAGAGTATCGGTCGA	0.338 log2 normalized intensity
GCAAGGAATTCAACCCTTGTCACTTTCCCTGCCTAGGGAGATTAGAGTATCGGTCGA	1.82 log2 normalized intensity
TAAGTCACTGGGCTGATGACCTTTGACTGAGCCTAGGGAGATTAGAGTATCGGTCGA	7.85 log2 normalized intensity
TATGTCTCTCCTATTCAGGTATTTGCTCTGGCCTAGGGAGATTAGAGTATCGGTCGA	0.488 log2 normalized intensity
GGCATGGGAAGCAGTGAGGGTGGGTTCAAAGCCTAGGGAGATTAGAGTATCGGTCGA	1.64 log2 normalized intensity
GAACAGTCCTACAAATGATCAAAGGTTGGTGCCTAGGGAGATTAGAGTATCGGTCGA	3.74 log2 normalized intensity
GTGAGTGGACTTTGGTCCTGGTCAGACTTGGCCTAGGGAGATTAGAGTATCGGTCGA	6.78 log2 normalized intensity
TATCAGCTCTCCGTGGACTTTGCCCCCTACGCCTAGGGAGATTAGAGTATCGGTCGA	11.3 log2 normalized intensity
GATTTTCAGGTTCCCCAGTGAGGATGTGTGGCCTAGGGAGATTAGAGTATCGGTCGA	1.53 log2 normalized intensity
AGCAATGTTTCTTGTCCAGGGACTTTGAACGCCTAGGGAGATTAGAGTATCGGTCGA	6.55 log2 normalized intensity
AGAAGCCACTGCGACCTTTGCCCTCCCTAAGCCTAGGGAGATTAGAGTATCGGTCGA	8.33 log2 normalized intensity
CTGACCTCAAGTGACCTTTGACCTCTGGCCGCCTAGGGAGATTAGAGTATCGGTCGA	11.2 log2 normalized intensity
GGAATCTTGCCCTGTCGCCCAGGCTGGAATGCCTAGGGAGATTAGAGTATCGGTCGA	1.58 log2 normalized intensity
TTTTCCTTTGTTGGTTTTGCCCGAGGTCTGGCCTAGGGAGATTAGAGTATCGGTCGA	1.89 log2 normalized intensity
CCTAAACCTGCAAACCTTTGACCTTTCCATGCCTAGGGAGATTAGAGTATCGGTCGA	6.22 log2 normalized intensity
AAGCTATTCACTTTTTGGCCTTTGGCTGTTGCCTAGGGAGATTAGAGTATCGGTCGA	3.01 log2 normalized intensity
TTATCTCAGATGAGACTTTGGACTTTTGAAGCCTAGGGAGATTAGAGTATCGGTCGA	8.04 log2 normalized intensity
CTCCTTGGAAGTCGCCGTGAGGTTATTTGCGCCTAGGGAGATTAGAGTATCGGTCGA	0.914 log2 normalized intensity
CTTTCTATCAGCTCTCCGTGGACTTTGCCCGCCTAGGGAGATTAGAGTATCGGTCGA	9.95 log2 normalized intensity
ACTTCTGAGTTTTATCAGCTTCCCTGAGATGCCTAGGGAGATTAGAGTATCGGTCGA	-0.495 log2 normalized intensity

Sequence	binding signal
TTTTGATCAAGGAGGACTTTGGAATGGCAGGCCTAGGGAGATTAGAGTATCGGTCGA	4.79 log2 normalized intensity
CCCAGGGACTTTGGCCTTACTTGGCCTGTTGCCTAGGGAGATTAGAGTATCGGTCGA	3.01 log2 normalized intensity
CTTTGAGATTTGCATTCATGATCTTAGATAGCCTAGGGAGATTAGAGTATCGGTCGA	0.242 log2 normalized intensity
TTTGTCTGTGTAGACTCATCTGGTGTCATTGCCTAGGGAGATTAGAGTATCGGTCGA	1.95 log2 normalized intensity
AAAGTTCTGCTGAGTATCCAAAGGTCAGTGGCCTAGGGAGATTAGAGTATCGGTCGA	6.24 log2 normalized intensity
TGCCCTTGACTTTTTGTGGGGGCAGATGTTGCCTAGGGAGATTAGAGTATCGGTCGA	2.31 log2 normalized intensity
CCTTTGGACTGTCCTTTGCTAGATTCTTTCGCCTAGGGAGATTAGAGTATCGGTCGA	2.13 log2 normalized intensity
CAGCAAGCATTAATCCCTGAGCCTGGACCTGCCTAGGGAGATTAGAGTATCGGTCGA	2.58 log2 normalized intensity
AGTGCGATGATCATGGCTCACTGCACCTTGGCCTAGGGAGATTAGAGTATCGGTCGA	0.737 log2 normalized intensity
CCCACAGAGGGGGTTTGTTTTTTGCCCTTTGCCTAGGGAGATTAGAGTATCGGTCGA	5.27 log2 normalized intensity
GATGTTGGGAGGAGTGGACTTTGATCTCAGGCCTAGGGAGATTAGAGTATCGGTCGA	9.38 log2 normalized intensity
GTCAAATCACTGAAGCGACCCCTCGAGGCAGCCTAGGGAGATTAGAGTATCGGTCGA	1.82 log2 normalized intensity
AAAACCATTGCAAATTGGATGTTGAACCTCGCCTAGGGAGATTAGAGTATCGGTCGA	4.51 log2 normalized intensity
CTGTGCTTTGTTTACTTAACCTTTGATCATGCCTAGGGAGATTAGAGTATCGGTCGA	7.84 log2 normalized intensity
CCTCAATGCTATCTCCCAGTTCTTTTGACCGCCTAGGGAGATTAGAGTATCGGTCGA	2.7 log2 normalized intensity
TCACAACCTCCCTTTGAAGGAGCCACTGGTGCCTAGGGAGATTAGAGTATCGGTCGA	-0.869 log2 normalized intensity
AGTCTCAAAGGTCAGATGACAGAATTGGTCGCCTAGGGAGATTAGAGTATCGGTCGA	4.15 log2 normalized intensity
TCAGAGGAATGTCTGACCAACCTGTCCAAAGCCTAGGGAGATTAGAGTATCGGTCGA	-0.555 log2 normalized intensity
TGCCCTTTGCCTGGTGATCTTTGTTAGACCGCCTAGGGAGATTAGAGTATCGGTCGA	3.02 log2 normalized intensity
GGACTTTGGCCCTCAGCCCAATGTGGTAGGGCCTAGGGAGATTAGAGTATCGGTCGA	6.09 log2 normalized intensity
AAGACCCAAGGCGTATGAAGCTTTGACCCTGCCTAGGGAGATTAGAGTATCGGTCGA	5.29 log2 normalized intensity
TTACATGCCTTATCTGGTTCAAAGGTCATTGCCTAGGGAGATTAGAGTATCGGTCGA	8.2 log2 normalized intensity
CAGTGGACTTTGTCCTTCATCTATCTCCTTGCCTAGGGAGATTAGAGTATCGGTCGA	5.95 log2 normalized intensity

Source: article PMC10726135, “HNF4α isoforms regulate the circadian balance between carbohydrate and lipid metabolism in the liver”
